Assay outcomes from PubChem BioAssay.
Pf Dd2 inh – inhibitors of Plasmodium falciparum Dd2 growth | Potency, µM (titrated, usually from 28.9 µM), without a hit: at the highest dose activity, negative = inhibition, usual class: inhibitors | P. falciparum Dd2 growth, SYBR Green, 72 h | 4.3% of 120,000 active; active = well fitted inhibition curve with a large enough effect;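 also: plate controls were DMSO vehicle for no effect and reference drug for full effect; nearly all actives have a fitted effect of over 65% in size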
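Readout: SYBR Green fluorescence, 485 nm excitation, 535 nm emission, after ~16 h lysis at 37C. Before that, Dd2-infected red cells (2.5% hematocrit) grew 72 h with compound, 29 uM top final concentration.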
An asterisk follows results filed as active; i = inactive; [ ] = another dose, or the depositor's remark. Many of the other results were omitted from the sample, so hits are more common in it than they were. Potency is read from the fitted curve at half-maximal effect.

SMILES	Pf Dd2 inh
COCCn1ncc(N2CCC(NC(=O)C3CCCCC3)CC2)cc1=O	6%
CC(=O)N[C@H]1C[C@@H](Cc2cc(CC(C)C)on2)C1(C)C	-11%[44.1 µM]
CN(C)C[C@H]1O[C@H](Cc2cc(-c3cccc(O)c3)on2)CC[C@@H]1O	i
CCOC(=O)C[C@@H]1C[C@@H](C(C)C)[C@H](CNC(=O)c2ccc(C#N)cc2)C=C1C	i
O=C1NC2(CCN(Cc3ccccc3C(F)(F)F)CC2)Oc2ccccc21	i
COc1ccccc1C(=O)NC[C@H]1Cn2c(-c3ccc(Cl)cc3)cnc2CO1	11µM*
Cc1cccc(C)c1NC(=O)CSc1ncc2c(n1)-c1ccc(Cl)cc1N(Cc1ccccc1)S2(=O)=O	11µM*
Cn1nccc1C(=O)NCCc1noc(-c2ccccc2)n1	i
CCN(CC)c1cc(C)c2cc(NC(=O)c3ccc(OC)c(OC)c3)ccc2n1	-2%
Cc1ccc(OCCn2cc(C(=O)c3cccs3)c3ccccc32)cc1	4µM*
COc1cccc(Nc2cc(C)nc3nc(-c4ccc(Cl)cc4)nn23)c1	16%
Cc1ccccc1Cn1c(=O)n(CC2CCC(C(=O)N3CCC(C)CC3)CC2)c(=O)c2sccc21 (centres undefined)	11µM*
Cc1nc(N2CCC(NC(=O)c3cc4ccccc4[nH]3)CC2)cc(C(F)(F)F)n1	2µM*
CCn1cc(C(=O)NCCCN(CC(C)C)CC(C)C)c(=O)c2cc(S(=O)(=O)N3CCc4ccccc4C3)ccc21	2%
COc1cccc(NC(=O)[C@@H]2C[C@H](c3ccc(F)cc3)N([S+](C)(=O)[O-])C2)c1	6.3µM*
Cc1ccc(/C=C(\C#N)c2nc3ccccc3c(=O)[nH]2)cc1	13%
O=C1[C@@H]2C[C@@H](CN2C(=O)c2ccccc2)Oc2ccccc2N1Cc1ccccc1	-12%[44.1 µM]
Cc1cc(S(=O)(=O)C(CNC(=O)c2ccc(OC(C)C)cc2)c2cccs2)ccc1F (centres undefined)	5µM*
O=C(C1CC1)N1CCC(N2C(=O)C(OCC3CC3)C23CCOCC3)CC1 (centres undefined)	6%
Cc1cc(C)c2[nH]c(C(=O)NCc3nc(-c4ccccn4)no3)c(C)c2c1	-6%
COc1ccc2sc(N(Cc3cccnc3)C(=O)CCc3ccccc3)nc2c1	-7%
CCc1cn(C[C@H](NC(=O)C2CCC2)C(=O)O)c(=O)[nH]c1=O	-23%[44.1 µM]
O=C1Nc2ccccc2CC12CCN(Cc1ccc(OC(F)(F)F)cc1)C2 (centres undefined)	11µM*
CC(=O)N1CCN(C[C@@H]2C=C(C)[C@H](Cc3nnc(-c4ccccc4F)o3)C[C@H]2C(C)C)CC1	13µM*
COc1ccc(-c2cn3cc(C(=O)NCC(N)=O)nc3c(=O)n2CC2CC2)c(F)c1	-28%
SMILES	Pf Dd2 inh
COc1ccc(-c2nnc3n2CCN(C(=O)Cc2ccc(F)cc2)C3)cc1	-21%
COC(=O)[C@H](NC(=O)[C@@H]1C[C@H](NC(=O)Nc2cccc(SC)c2)CN1C(=O)C=C(C)C)C(C)C	5%
CN(C)C[C@@H]1CN(c2ncccn2)C[C@H]1NC(=O)c1ccccc1C(F)(F)F	11%
CC(C)c1ccc(NC(=O)Cn2c(=O)n(Cc3nc(-c4ccccc4)no3)c(=O)c3cc4c(cc32)OCO4)cc1	-8%
Cc1ccc(CSC2=Nc3ccccc3C3=NC(CC(=O)NCc4cccs4)C(=O)N23)c(C)c1 (centres undefined)	13%
CCN1CCN(c2cc(C)c3cc(NC(=O)c4cc(OC)cc(OC)c4)ccc3n2)CC1	0.4µM*
CN(CC1(C)CCOCC1)C(=O)c1ccc2cc[nH]c2c1	4%
CCOc1ccccc1NC(=O)N1CCCC(Cn2cnc3cccnc32)C1 (centres undefined)	i
CC(=O)N1CCC([C@@H]2CN(Cc3ccc(C(F)(F)F)cc3)C[C@H]2CO)CC1	-12%
Cc1cnc(-c2cccnc2)n1C1CCN(C(=O)c2ccncc2)CC1	5%
COCCNC(=O)[C@@H](C)C1CC[C@@]2(C)CC[C@H](NC(=O)c3ccc(C#N)cc3)[C@@H](C)[C@@H]2[C@H]1O (some centres undefined)	-2%
CC(=O)N1CCC(C2CCN(S(=O)(=O)c3cccc(Cl)c3)C2)CC1 (centres undefined)	-18%
COC(=O)c1ccc2nc(C[C@@H]3C[C@@H](C(C)C)[C@H](CNCc4ccc(NC(C)=O)cc4)C=C3C)[nH]c2c1	-7%
O=C(NC1CCS(=O)(=O)C1)C1CCCCC(=O)N1Cc1ccccc1 (centres undefined)	20%
COc1ccccc1CCC(=O)NCc1nnc2ccc(-c3ccc(C)c(C)c3)nn12	9%
O=C(NC1CCCCC1)[C@H]1O[C@H](CCN2CCN(Cc3ccccc3)CC2)CC[C@@H]1O	-2%[44.1 µM]
Cc1cc(C)n(CCC(=O)NCCc2noc(-c3ccncc3)n2)n1	-5%
Cc1cc2oc(=O)c(CC(=O)O)c(C)c2c2occ(-c3ccccc3)c12	-14%
COCCNC(=O)[C@@H]1C[C@H](Oc2ccccc2)CN1C(=O)c1ccc(OC)cc1OC	16%
CC(C)NC(=O)c1nc(-c2cccc(C(F)(F)F)c2)c2cnccn12	1.8µM*
N#Cc1cccc(C(=O)N2CCCCCNC(=O)[C@@H]3CCC[C@@H]32)c1	8%
NC(=O)N1CCCC(C(=O)NCCS(=O)(=O)c2ccc(F)cc2)C1 (centres undefined)	25%
CC(C)NC(=O)NCc1nnc2n1C(C(=O)N1CCCC1)CC2 (centres undefined)	39%
O=C(c1cccc2[nH]ccc12)N1CCC(n2cc(-c3nc(-c4ccccc4)no3)nn2)C1 (centres undefined)	-6%
CCOc1ccc(C2c3c(oc4cc(C)c(C)cc4c3=O)C(=O)N2c2ccccn2)cc1 (centres undefined)	-8%
SMILES	Pf Dd2 inh
O=C(Cc1ccsc1)N1CCC(n2cc(-c3nc(C4CC4)no3)nn2)C1 (centres undefined)	i
Cc1noc(C)c1-c1cc(-c2ccc3c(c2)C(=O)NC3)cn2cncc12	i
CN1CCN(C(=O)[C@@H]2CCC[C@@H](NCc3nccn3C)CN(C)C(=O)C2)CC1	8%[44.1 µM]
COc1cccc(N2CCN(C(=O)c3noc(-c4ccc(C)cc4)n3)CC2)c1	62%
CN(C)C[C@H]1C[C@@H](CO)CN(C(=O)c2cc(-c3ccccc3F)n[nH]2)C1	12%
CC1CCN(c2nc3c(S(=O)(=O)c4cccc(Cl)c4)nnn3c3ccsc23)CC1	13µM*
Cc1ccc(C2NC(=O)N(CC(=O)Nc3ccccc3C(C)C)C3=C2C(=O)OC3)cc1 (centres undefined)	-12%
O=C(NC1C[C@H]2CC[C@@H](C1)N2C(=O)CC1CCCC1)c1ccc(F)cc1 (some centres undefined)	-19%
CCc1ccccc1NC(=O)CN1C=C(C(=O)OC)C(C)=NS1(=O)=O	-21%
O=C(c1ccc(N2CC3CC(C2)[C@H]2CCCC(=O)N2C3)nc1)N1CCN(C2CCCCC2)CC1 (some centres undefined)	i
COc1ccc(C2Cn3nnc(-c4noc(-c5cccc(N(C)C)c5)n4)c3CO2)cc1 (centres undefined)	i
COc1cccc(S(=O)(=O)N2CCC3(CC2)CC(CC(=O)NC2CC2)CCO3)c1 (centres undefined)	21%
